{"source": "PubChem BioAssay (Tox21)", "note": "Records with an inconclusive call do not appear. A call without a number means that no potency is given here. The source made the active and inactive calls. The call rests on the fitted dose curve."}
{"experiment": "qHTS assay to identify small molecule antagonists of the sonic hedgehog signaling (Shh) pathway (AID 1259369); further: nearly all actives have a fitted effect of over 45% in size", "settings": "NIH/3T3 Gli1-Luc reporter, Shh antagonist, luminescence 24 h; series mostly up to 92.4 µM", "from_the_text": "U.S. Tox21 Program National Center for Advancing Translational Sciences [NCATS] NIH Chemical Genomics Center [NCGC] U.S. Environmental Protection Agency [EPA] National Institutes of Environmental Health Sciences [NIEHS] National Toxicology Program [NTP] U.S. Food and Drug Administration [FDA] Tox21 Assay Overview: The sonic hedgehog (Shh) pathway is essential for normal embryonic development. Dysregulation of the Shh pathway can cause severe developmental defects in organs. Therefore chemicals that interfere with the pathway are potential developmental toxicants. A cell line designated 3T3Gli1-Luc (DMB/OARSA/CFSAN/FDA, Laurel, MD), a NIH/3T3 derived clone containing stably integrated Gli1-Luc reporter is used to detect chemical interference of the Shh pathway, by changes in the expression of the firefly Luc gene under the control of the Gli1 transcriptional response element. This cell line was used to screen Tox21 libraries for identifying and prioritizing the potential developmental toxicants that interfere Shh pathway. Conditioned medium-stimulated mode was used to screen for chemicals inhibiting Shh signaling.\nTox21 Assay Protocol Summary: 3T3 Gli1-Luc cells were dispensed at 2,000 per well in 5uL of culture medium into white solid bottom 1536-well plates (Greiner Bio-One, Monroe, NC) using a Multidrop Combi (Thermo Scientific, Waltham, MA) dispenser. The assay plates were incubated at 37 C and 5% CO2 for 4hr, and then 23nL of compounds dissolved in DMSO and positive control were transferred using a Pintool station (Wako, San Diego, CA). The compound transfer was followed by the addition of 1ul conditioned medium or assay buffer using two separate tips of Flying Reagent Dispenser (FRD, Aurora Discovery, San Diego, CA). The assay plates were incubated at 37C and 5% CO2 for 24hr. For luciferase read, 4uL of Amplite Luciferase reporter gene assay reagent (AAT Bioquest, Inc. Sunnyvale, CA) was added to each well of the assay plates using FRD and incubated at room temperature for 30min. The luminescence signal was measured using a ViewLux plate reader (Perkin Elmer, Shelton, CT)."}
{"smiles": "Cc1ccc2ccccc2n1", "Potency": "inactive"}
{"smiles": "Cc1ccc(S(=O)(=O)NC(=O)NN2CC3CCCC3C2)cc1", "note": "(stereo not given)", "Potency": "inactive"}
{"smiles": "CC(C)(C)C(=O)CCc1ccc(Cl)cc1", "Potency": "inactive"}
{"smiles": "O=C(O)Cc1c(Cl)ccc(Cl)c1Cl", "Potency": "inactive"}
{"smiles": "CCCCCCCCCCCCCC(=O)OCC", "Potency": "inactive"}
{"smiles": "C=C(C)C(=O)OCCCC", "Potency": "inactive"}
{"smiles": "Cc1ccc(NC(N)=O)cc1", "Potency": "inactive"}
{"smiles": "Cc1ccc(N)nc1", "Potency": "inactive"}
{"smiles": "COc1cc(C(=O)NC2CCCNC2)cc(OC)c1OC", "note": "(stereo not given)", "Potency": "inactive"}
{"smiles": "CCCCNCC", "Potency": "inactive"}
{"smiles": "CC(=O)c1c(C)cc(C(C)(C)C)cc1C", "Potency": "inactive"}
{"smiles": "CC(C)(C)c1ccc(C(=O)CCCCl)cc1", "Potency": "inactive"}
{"smiles": "CN(C)CCc1c[nH]c2ccc(C[C@H]3COC(=O)N3)cc12", "Potency": "inactive"}
{"smiles": "N#CC1(N)CCCCC1", "Potency": "inactive"}
{"smiles": "O=Cc1ccc(C(=O)O)cc1", "Potency": "inactive"}
{"smiles": "C/C=C(\\C)C(=O)OC/C=C(\\C)CCC=C(C)C", "Potency": "inactive"}
{"smiles": "CC(=O)SC[C@@H](C)C(=O)N1CCC[C@H]1C(=O)N[C@@H](Cc1ccccc1)C(=O)O", "Potency": "inactive"}
{"smiles": "CC1(C)S[C@@H]2[C@H](NC(=O)Cc3ccccc3)C(=O)N2[C@H]1C(=O)O", "note": "(tested in a mixture with another compound)", "Potency": "inactive"}
{"smiles": "COC(=O)c1cc(Cl)c(NC(C)=O)cc1OC", "Potency": "inactive"}
{"smiles": "CCCCc1ccc(Cl)cc1", "Potency": "inactive"}
{"smiles": "CC(=O)c1ccc2ccc3ccccc3c2c1", "Potency": "inactive"}
{"smiles": "NCC1CCC(C(=O)Oc2ccc(CCC(=O)O)cc2)CC1", "note": "(stereo not given)", "Potency": "inactive"}
{"smiles": "CCCCC(CC)COC(=O)CC#N", "note": "(stereo not given)", "Potency": "inactive"}
{"smiles": "N[C@H]1C(O)O[C@H](CO)[C@@H](O)[C@@H]1O", "note": "(stereo not given in full)", "Potency": "inactive"}
{"smiles": "NNC(=O)CCCCC(=O)NN", "Potency": "inactive"}
{"smiles": "O=C[C@@H](O)[C@H](O)[C@H](O)CO", "Potency": "inactive"}
{"smiles": "C[Si](C)(C)O[Si](O)(O)O", "Potency": "inactive"}
{"smiles": "CCCC(=O)OC", "Potency": "inactive"}
{"smiles": "CNC(C)=O", "Potency": "inactive"}
{"smiles": "O=S(=O)(O)c1ccc(Cl)cc1", "Potency": "inactive"}
{"smiles": "O=C1CCCc2c(O)cccc21", "Potency": "inactive"}
{"smiles": "NC(=O)CC[C@@H](N)C(=O)O", "Potency": "inactive"}
{"smiles": "N=C(N)S(=O)O", "Potency": "inactive"}
{"smiles": "CCCCN(CCCC)CCCCCCN(CCCC)CCCC", "Potency": "inactive"}
{"smiles": "CC(C)(C)OC(=O)c1ccccc1C(=O)O", "Potency": "inactive"}
{"smiles": "COc1ccc2cc(CCC(C)=O)ccc2c1", "Potency": "inactive"}
{"smiles": "O=C(O)P(=O)(O)O", "Potency": "inactive"}
{"smiles": "CCCC[O][Al]([O]CCCC)[O]CCCC", "Potency": "inactive"}
{"smiles": "Cc1cc(N)no1", "Potency": "inactive"}
{"smiles": "CCCCN1C(=O)c2ccccc2C1=O", "Potency": "inactive"}
